Experimental data: the supplement of paper PMC10849652
About 7,900 targets were measured; listed, in parts, are those with a hit and a random draw of the rest. About 0.6% of all pairs of compound and target were hits. A number with no mark means an inactive call.

What was measured:
Assay in all cases: log2 fold change, soluble protein after heating vs DMSO (PISA); higher = thermal stabilisation; K562 cells, 10 uM, 30 min; active = over 0.2 and 3.5 SD of the protein, either way, in both replicates (recomputed)
erlotinib = compound: C#Cc1cccc(Nc2ncnc3cc(OCCOC)c(OCCOC)cc23)c1 [erlotinib]
Method in brief: (§1)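 For each measurement, 10 μM compound was applied for 30 min to K562 cells at 2×10^6 cells/mL. Aliquots were heated for 3 min across 48°C-58°C, pooled, and extracted in PBS with 0.5% NP-40 at 4°C; the supernatant after 21,000xg for 90 min was soluble protein. This was quantified by TMTpro 16plex LC-MS/MS with channel sums equalised, and thermal stability was reported relative to control samples from duplicates, on a log2 fold-change scale.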

[1] = compound: C/C(=N\NC(=O)C1=CC(=CC=C1)S(=O)(=O)N2CCOCC2)/C3=C(C=CC(=C3)Cl)O
Method in brief: as §1

[2] = compound: C1=CC(=CC=C1C2=NC3=C(N2)C=C(C=C3)C(=O)N)OC4=CC=C(C=C4)Cl
Method in brief: as §1

[3] = compound: C1=CC2=C(C=CC(=C2)/C=C\3/C(=O)NC(=NCC4=CC=CS4)S3)N=C1
Method in brief: as §1

[4] = compound: C1=CC2=NC=CN=C2C=C1/C=C/3\C(=O)NC(=O)S3
Method in brief: as §1

[5] = compound: C1=CC=C2C(=C1)C3=NNC4=CC=CC(=C43)C2=O
Method in brief: as §1

[6] = compound: C1CCN(C1)C(=O)NC2=CC=CC(=C2)NC3=NC=C(C(=N3)NCCC4=CN=CN4)Br
Method in brief: as §1

[7] = compound: C1CN(CCC1(CC2=CC=C(C=C2)Cl)N)C3=NC=NC4=C3C=CN4
Method in brief: as §1

IRAK-1-4 Inhibitor I = compound: C1COCCN1CCN2C3=CC=CC=C3N=C2NC(=O)C4=CC(=CC=C4)[N+](=O)[O-] [IRAK-1-4 Inhibitor I]
Method in brief: as §1

ibrutinib = compound: C=CC(=O)N1CCC[C@@H](n2nc(-c3ccc(Oc4ccccc4)cc3)c3c(N)ncnc32)C1 [ibrutinib]
Method in brief: as §1

[8] = compound: CC(=O)c1cnc2ccc(-c3cc(Cl)c(O)c(Cl)c3)nc2c1N[C@H]1CC[C@H](CN(C)C)CC1
Method in brief: as §1

[9] = compound: CC(C)C1=C2N=C(C=C(N2N=C1)NCC3=CC=CC=C3)NCCCCCCN
Method in brief: as §1

pinometostat = compound: CC(C)N(C[C@H]1O[C@@H](n2cnc3c(N)ncnc32)[C@H](O)[C@@H]1O)[C@H]1C[C@@H](CCc2nc3cc(C(C)(C)C)ccc3[nH]2)C1 [pinometostat]
Method in brief: as §1

[10] = compound: CC1=C(C(CC(=O)N1)C2=CC=C(C=C2)C(F)(F)F)C(=O)NC3=C(C=C4C(=C3)C=NN4)F
Method in brief: as §1

[11] = compound: CC1=C(C2=C(C=C1)C(=O)C3=CC=CC=C3N2CCCN)C
Method in brief: as §1

[12] = compound: C1=CC(=C(C=C1Cl)C2=NC3=NC=CN=C3C(=N2)NC4=CC=NC=C4)F
Method in brief: as §1

[13] = compound: CC(C)(O)CC(=O)NCCn1ccc2ncnc(Nc3ccc(Oc4cccc(C(F)(F)F)c4)c(Cl)c3)c21
Method in brief: as §1

[14] = compound: C1=CC=C(C=C1)C2=NC(=C(N2)C3=CC=NC=C3)C4=CC(=C(C=C4)Cl)O
Method in brief: as §1

ralimetinib = compound: CC(C)(C)Cn1c(N)nc2ccc(-c3[nH]c(C(C)(C)C)nc3-c3ccc(F)cc3)nc21 [ralimetinib]
Method in brief: as §1

[15] = compound: CC(C)C[C@@H](C=O)NC(=O)[C@H](CC(C)C)NC(=O)[C@H](CC(C)C)NC(=O)OCc1ccccc1
Method in brief: as §1

Sequence of UniProt P98171 (P98171 whole entry, looked up): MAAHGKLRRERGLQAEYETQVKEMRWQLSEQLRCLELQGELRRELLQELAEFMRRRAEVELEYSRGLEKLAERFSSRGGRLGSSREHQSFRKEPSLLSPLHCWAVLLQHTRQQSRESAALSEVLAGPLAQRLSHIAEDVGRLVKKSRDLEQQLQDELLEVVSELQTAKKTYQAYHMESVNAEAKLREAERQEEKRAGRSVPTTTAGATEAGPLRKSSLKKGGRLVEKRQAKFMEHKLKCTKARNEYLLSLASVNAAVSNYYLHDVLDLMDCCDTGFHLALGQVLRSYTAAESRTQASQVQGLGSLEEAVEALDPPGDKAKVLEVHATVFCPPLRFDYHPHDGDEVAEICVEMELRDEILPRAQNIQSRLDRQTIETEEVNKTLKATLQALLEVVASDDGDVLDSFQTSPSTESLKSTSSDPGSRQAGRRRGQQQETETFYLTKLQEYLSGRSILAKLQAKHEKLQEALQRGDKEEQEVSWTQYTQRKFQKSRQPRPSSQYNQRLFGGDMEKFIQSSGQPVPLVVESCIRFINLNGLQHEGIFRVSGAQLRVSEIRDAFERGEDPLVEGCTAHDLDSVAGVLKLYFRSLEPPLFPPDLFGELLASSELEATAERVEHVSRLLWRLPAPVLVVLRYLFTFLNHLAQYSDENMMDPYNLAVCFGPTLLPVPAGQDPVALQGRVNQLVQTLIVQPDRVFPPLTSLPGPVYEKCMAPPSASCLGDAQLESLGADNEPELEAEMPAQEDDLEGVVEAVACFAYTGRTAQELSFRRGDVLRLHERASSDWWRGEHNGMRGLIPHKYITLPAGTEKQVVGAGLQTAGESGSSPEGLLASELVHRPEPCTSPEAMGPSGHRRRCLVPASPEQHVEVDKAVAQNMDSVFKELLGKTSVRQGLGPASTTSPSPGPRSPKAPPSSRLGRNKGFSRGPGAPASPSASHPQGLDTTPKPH
Sequence of UniProt Q9UNK9 (Q9UNK9 whole entry, looked up): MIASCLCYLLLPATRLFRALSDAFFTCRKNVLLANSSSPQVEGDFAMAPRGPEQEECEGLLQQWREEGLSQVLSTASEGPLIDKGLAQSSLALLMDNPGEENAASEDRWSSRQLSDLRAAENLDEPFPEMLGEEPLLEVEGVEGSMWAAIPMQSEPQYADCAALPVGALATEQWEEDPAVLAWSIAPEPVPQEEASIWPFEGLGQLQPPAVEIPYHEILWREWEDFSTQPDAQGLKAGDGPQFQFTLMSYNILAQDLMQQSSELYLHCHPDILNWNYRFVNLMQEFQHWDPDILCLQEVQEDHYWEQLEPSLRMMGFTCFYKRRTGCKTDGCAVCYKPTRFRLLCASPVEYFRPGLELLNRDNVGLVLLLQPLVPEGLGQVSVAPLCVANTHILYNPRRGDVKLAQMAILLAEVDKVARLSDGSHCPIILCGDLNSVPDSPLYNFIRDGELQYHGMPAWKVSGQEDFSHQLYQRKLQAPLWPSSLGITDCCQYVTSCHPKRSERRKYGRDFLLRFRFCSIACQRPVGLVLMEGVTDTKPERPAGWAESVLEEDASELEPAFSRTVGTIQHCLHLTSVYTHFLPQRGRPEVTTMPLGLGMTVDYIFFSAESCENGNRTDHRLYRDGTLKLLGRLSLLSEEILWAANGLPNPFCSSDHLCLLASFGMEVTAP
Sequence of UniProt Q7Z591 (Q7Z591 whole entry, looked up): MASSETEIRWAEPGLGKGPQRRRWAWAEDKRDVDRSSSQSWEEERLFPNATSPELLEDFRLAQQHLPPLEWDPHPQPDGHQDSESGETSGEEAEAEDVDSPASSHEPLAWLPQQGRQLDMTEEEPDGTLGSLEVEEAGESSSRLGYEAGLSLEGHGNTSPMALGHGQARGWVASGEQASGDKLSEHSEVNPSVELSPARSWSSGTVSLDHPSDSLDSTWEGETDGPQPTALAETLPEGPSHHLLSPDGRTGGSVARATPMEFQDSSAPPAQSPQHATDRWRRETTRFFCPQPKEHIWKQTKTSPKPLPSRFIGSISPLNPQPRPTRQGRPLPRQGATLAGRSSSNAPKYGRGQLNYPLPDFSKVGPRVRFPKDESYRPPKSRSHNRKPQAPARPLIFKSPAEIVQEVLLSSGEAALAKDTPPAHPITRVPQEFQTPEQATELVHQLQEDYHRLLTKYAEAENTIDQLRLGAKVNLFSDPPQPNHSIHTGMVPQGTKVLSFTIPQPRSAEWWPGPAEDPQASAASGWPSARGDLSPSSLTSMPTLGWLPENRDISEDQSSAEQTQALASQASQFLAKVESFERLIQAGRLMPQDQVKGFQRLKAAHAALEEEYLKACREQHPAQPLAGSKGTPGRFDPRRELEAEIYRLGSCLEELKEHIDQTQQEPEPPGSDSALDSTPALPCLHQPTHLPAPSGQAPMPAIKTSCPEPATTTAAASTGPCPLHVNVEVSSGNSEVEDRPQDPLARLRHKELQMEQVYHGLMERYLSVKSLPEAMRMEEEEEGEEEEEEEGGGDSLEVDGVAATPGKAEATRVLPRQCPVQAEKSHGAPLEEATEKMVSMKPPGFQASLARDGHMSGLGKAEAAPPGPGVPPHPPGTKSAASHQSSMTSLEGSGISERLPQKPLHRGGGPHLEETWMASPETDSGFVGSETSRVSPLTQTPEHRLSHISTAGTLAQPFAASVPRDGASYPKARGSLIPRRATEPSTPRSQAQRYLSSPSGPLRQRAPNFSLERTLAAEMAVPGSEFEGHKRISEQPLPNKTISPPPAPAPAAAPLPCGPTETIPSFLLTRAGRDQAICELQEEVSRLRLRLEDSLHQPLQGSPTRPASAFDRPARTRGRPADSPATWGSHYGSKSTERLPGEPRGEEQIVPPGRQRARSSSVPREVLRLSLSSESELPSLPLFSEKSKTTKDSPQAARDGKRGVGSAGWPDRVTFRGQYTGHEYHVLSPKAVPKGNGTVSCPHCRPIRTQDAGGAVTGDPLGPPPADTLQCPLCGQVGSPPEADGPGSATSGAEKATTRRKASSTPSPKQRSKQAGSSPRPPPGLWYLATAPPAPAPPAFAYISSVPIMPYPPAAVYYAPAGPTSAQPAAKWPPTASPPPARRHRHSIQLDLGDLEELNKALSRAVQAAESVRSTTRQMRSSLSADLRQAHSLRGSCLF
Sequence of UniProt Q9UEY8 (Q9UEY8 whole entry, looked up): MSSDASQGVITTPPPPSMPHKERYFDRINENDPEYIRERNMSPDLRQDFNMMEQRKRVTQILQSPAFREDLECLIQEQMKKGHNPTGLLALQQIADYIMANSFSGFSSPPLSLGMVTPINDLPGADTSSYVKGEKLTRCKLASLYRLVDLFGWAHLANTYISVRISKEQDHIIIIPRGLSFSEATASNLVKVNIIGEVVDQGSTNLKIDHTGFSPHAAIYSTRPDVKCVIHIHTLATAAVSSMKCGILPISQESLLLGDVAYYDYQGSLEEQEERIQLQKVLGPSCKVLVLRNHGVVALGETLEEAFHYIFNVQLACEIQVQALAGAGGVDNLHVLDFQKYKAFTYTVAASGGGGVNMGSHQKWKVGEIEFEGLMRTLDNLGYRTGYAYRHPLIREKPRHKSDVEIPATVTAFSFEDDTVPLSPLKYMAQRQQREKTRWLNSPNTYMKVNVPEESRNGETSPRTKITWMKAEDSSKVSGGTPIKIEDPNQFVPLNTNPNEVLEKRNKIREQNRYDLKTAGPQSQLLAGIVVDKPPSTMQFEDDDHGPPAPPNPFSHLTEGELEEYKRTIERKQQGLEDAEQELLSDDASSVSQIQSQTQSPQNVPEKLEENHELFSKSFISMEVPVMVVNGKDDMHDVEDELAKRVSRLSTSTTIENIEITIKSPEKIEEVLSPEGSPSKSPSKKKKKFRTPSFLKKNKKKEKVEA
Sequence of UniProt Q15059 (Q15059 whole entry, looked up): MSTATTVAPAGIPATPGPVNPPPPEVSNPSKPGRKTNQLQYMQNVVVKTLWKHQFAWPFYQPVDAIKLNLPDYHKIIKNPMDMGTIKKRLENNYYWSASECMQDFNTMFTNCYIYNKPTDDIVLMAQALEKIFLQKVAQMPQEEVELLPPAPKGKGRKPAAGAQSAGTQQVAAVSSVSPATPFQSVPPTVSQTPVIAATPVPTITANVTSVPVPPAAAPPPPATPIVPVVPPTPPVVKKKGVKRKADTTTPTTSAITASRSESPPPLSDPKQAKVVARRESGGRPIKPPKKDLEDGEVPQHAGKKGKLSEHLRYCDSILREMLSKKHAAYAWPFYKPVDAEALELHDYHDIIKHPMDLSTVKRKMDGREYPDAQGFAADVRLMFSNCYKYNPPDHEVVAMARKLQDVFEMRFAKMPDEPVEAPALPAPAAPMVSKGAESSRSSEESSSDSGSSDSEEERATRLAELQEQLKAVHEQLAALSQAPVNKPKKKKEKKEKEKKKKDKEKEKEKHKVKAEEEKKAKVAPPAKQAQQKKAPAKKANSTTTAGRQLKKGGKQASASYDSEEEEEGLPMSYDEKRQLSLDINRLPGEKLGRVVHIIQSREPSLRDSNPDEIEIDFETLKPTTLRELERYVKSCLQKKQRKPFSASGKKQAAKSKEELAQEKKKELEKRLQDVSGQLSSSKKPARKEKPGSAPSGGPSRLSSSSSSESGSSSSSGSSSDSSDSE
Sequence of UniProt P40617 (P40617 whole entry, looked up): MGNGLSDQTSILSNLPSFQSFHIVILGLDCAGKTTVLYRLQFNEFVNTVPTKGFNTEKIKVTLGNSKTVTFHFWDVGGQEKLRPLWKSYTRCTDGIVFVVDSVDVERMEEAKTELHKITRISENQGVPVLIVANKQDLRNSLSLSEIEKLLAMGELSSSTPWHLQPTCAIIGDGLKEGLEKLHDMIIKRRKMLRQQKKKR
Sequence of UniProt Q96BI3 (Q96BI3 whole entry, looked up): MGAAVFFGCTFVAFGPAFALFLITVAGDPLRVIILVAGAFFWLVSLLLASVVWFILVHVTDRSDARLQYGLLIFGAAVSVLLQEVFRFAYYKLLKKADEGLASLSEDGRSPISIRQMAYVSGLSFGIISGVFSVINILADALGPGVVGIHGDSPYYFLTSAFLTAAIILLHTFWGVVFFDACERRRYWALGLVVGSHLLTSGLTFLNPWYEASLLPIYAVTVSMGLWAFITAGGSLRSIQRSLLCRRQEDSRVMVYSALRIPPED

Row | Target | log2 fold change (erlotinib) | log2 fold change [1] | log2 fold change [2] | log2 fold change [3] | log2 fold change [4] | log2 fold change [5] | log2 fold change [6] | log2 fold change [7] | log2 fold change (IRAK-1-4 Inhibitor I) | log2 fold change (ibrutinib) | log2 fold change [8] | log2 fold change [9] | log2 fold change (pinometostat) | log2 fold change [10] | log2 fold change [11] | log2 fold change [12] | log2 fold change [13] | log2 fold change [14] | log2 fold change (ralimetinib) | log2 fold change [15]
1 | APH1A (UniProt Q96BI3) | 0 | -0.046 | 0.052 | 0.073 | 0.048 | -0.09 | -0.188 | 0.071 | 0.021 | 0.036 | -0.076 | -0.047 | -0.056 | 0.028 | -0.03 | – | – | – | – | –
2 | AP2M1 (UniProt C9JTK4) | – | -0.114 | – | 0.322 | 0.172 | -0.12 | 0.084 | -0.065 | 0.056 | -0.044 | 0.049 | – | 0.03 | 0.085 | 0.001 | 0.036 | 0.005 | – | – | –
3 | ADD1 isoform 4 (UniProt P35611) | – | – | – | – | -0.019 | – | – | – | -0.21 | 0.029 | – | – | 0.122 | – | – | 0.169 | -0.117 | – | – | –
4 | ANGEL1 (UniProt Q9UNK9) | – | – | – | – | 0.161 | – | -0.149 | 0.092 | -0.042 | 0.062 | – | – | -0.019 | – | 0.074 | – | – | -0.107 | 0.332 | 0.207
5 | BRAF, A0A2R8Y8E0 | 0.073 | 0.15 | 0.083 | -0.248 | – | -0.047 | -0.235 | -0.26 | 0.055 | – | 0.156 | -0.188 | -0.04 | 0.149 | 0.078 | – | – | -0.987 (active) | 0.059 | 0.067
6 | ARHGAP4 isoform 2 (UniProt P98171) | 0.042 | -0.338 | 0.033 | 0.121 | -0.209 | -0.061 | -0.117 | 0.015 | – | 0.026 | -0.051 | -0.067 | – | -0.179 | 0.062 | – | – | -0.016 | 0.161 | -0.005
7 | AKNA (UniProt Q7Z591) | -0.147 | – | 0.195 | – | – | – | – | – | – | – | – | -0.659 (active) | – | – | – | – | – | – | – | –
8 | ADD3 isoform 2 (UniProt Q9UEY8) | – | 0.171 | – | 0.057 | – | 0.047 | -0.016 | 0.034 | 0.008 | – | -0.433 | – | 0.108 | – | -0.063 | -0.049 | 0.005 | 0.009 | -0.015 | 0.009
9 | ACTR3B (UniProt Q9P1U1) | -0.033 | – | 0.073 | – | – | – | -0.012 | 0.145 | -0.04 | – | – | 0.181 | -0.081 | -0.015 | -0.016 | – | – | -0.078 | -0.071 | 0.056
10 | ARRDC1 (UniProt Q8N5I2) | -0.079 | – | 0.038 | – | -0.05 | – | -0.03 | -0.066 | – | 0.062 | – | -0.07 | – | -0.075 | 0.045 | -0.075 | 0.102 | 0.042 | 0.076 | 0.094
11 | ATXN3 isoform 1 (UniProt P54252) | 0.082 | 0.107 | 0.038 | -0.042 | 0.082 | -0.115 | -0.073 | -0.002 | -0.031 | 0.028 | 0.065 | -0.314 | 0.021 | 0.018 | 0.016 | – | – | -0.038 | 0.018 | 0.234
12 | ADAMTS5 (UniProt Q9UNA0) | 0.186 | -0.518 (active) | -0.124 | 0.171 | 0.012 | 0.043 | -0.06 | 0.113 | 0.064 | 0.127 | 0.036 | 0.088 | -0.03 | -0.015 | 0.025 | – | – | 0.072 | 0.141 | -0.009
13 | ATXN7L3 isoform 2 (UniProt Q14CW9) | 0.069 | -0.31 | 0.071 | 0.025 | 0.159 | -0.037 | – | – | 0.114 | 0.147 | 0.027 | 0.066 | 0.093 | 0.018 | – | – | – | -0.122 | 0.036 | -0.053
14 | BAIAP2 isoform 4 (UniProt Q9UQB8) | – | – | – | – | – | – | -0.16 | -0.048 | – | – | – | – | – | – | 0.053 | – | – | – | – | –
15 | ARFIP1 isoform 2 (UniProt P53367) | 0.106 | – | -0.051 | – | -0.06 | – | – | – | -0.051 | -0.055 | – | -0.048 | 0.043 | 0.029 | – | -0.064 | -0.186 | – | – | –
16 | ADPRH (UniProt P54922) | -0.021 | – | -0.047 | – | 0.008 | – | 0.141 | -0.065 | 0.056 | 0.001 | – | 0.107 | 0.021 | -0.032 | 0.037 | -0.047 | -0.084 | -0.011 | -0.003 | -0.033
17 | BRMS1 (UniProt Q9HCU9) | – | -0.656 (active) | – | 0.09 | – | -0.041 | 0.024 | 0.119 | – | – | 0.055 | – | – | – | -0.014 | 0.075 | -0.002 | – | – | –
18 | BRD3 (UniProt Q15059) | -0.282 | -0.072 | 0.061 | -0.021 | 0.071 | 0.059 | -0.163 | -0.024 | 0.163 | 0.037 | -0.032 | 0.152 | 0.143 | 0.026 | 0.162 | – | – | 0.128 | -0.136 | -0.065
19 | BDH2 (UniProt Q9BUT1) | -0.003 | 0.204 | 0.184 | -0.031 | -0.005 | 0.103 | – | – | -0.009 | 0.041 | -0.073 | 0.183 | 0.004 | – | – | – | – | 0.085 | -0.059 | 0.001
20 | ARMC8 isoform 6 (UniProt Q8IUR7) | -0.145 | 0.081 | -0.168 | -0.075 | 0.078 | -0.067 | – | – | – | 0.016 | 0.038 | 0.053 | – | -0.024 | – | – | – | – | – | –
21 | AUNIP isoform 2 (UniProt Q9H7T9) | -0.023 | 0.066 | 0.297 | 0.083 | – | 0.027 | 0.041 | 0.066 | – | – | -0.219 | -0.134 | – | – | -0.141 | – | – | – | – | –
22 | AP2S1 (UniProt M0QZ21) | – | – | – | – | – | – | -0.625 | 0.21 | – | – | – | – | – | – | 0.139 | – | – | – | – | –
23 | ADD2 isoform 9 (UniProt P35612) | – | – | – | – | -0.025 | – | – | – | – | -0.098 | – | – | – | – | – | – | – | 0.203 | 0.145 | -0.103
24 | ARL4A (UniProt P40617) | – | 0.009 | – | 0.35 | -0.053 | 0.047 | – | – | – | 0.143 | -0.295 | – | – | – | – | – | – | – | – | –
